Most compounds without a hit are left out; they make up all but 7.5% or so of the library.
TSHR antagonist: antagonists of human thyroid stimulating hormone receptor. TSHR-expressing cells, TSH-stimulated cAMP HTRF, 2 h; stronger effect = lower value. 0.2% of 330,000 active. activity change, negative = inhibition, % at 11.5 µM. AID 504810. P16473;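 active = activity change below a set negative limit, meaning inhibition stronger than a set level, cut at about -70% in these data; inconclusive = activity change between two set negative limits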
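Competitive HTRF cAMP read-out (cryptate anti-cAMP antibody, cAMP-d2; 30 min, room temperature) in freshly harvested TSHR cells. Compounds added before TSH at EC80 (4nM final), followed by 2 hours' incubation at 37 deg C.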
Gal4-VP16 FLuc: counter-screen for ROR gamma inhibitors: Gal4-VP16 reporter. Potency, µM (doses to about 53.6 µM), inactives show top-dose activity, negative = inhibition, most hits filed as inhibitors. Drosophila S2 Gal4-VP16 UAS-luciferase, luminescence, 20 h. 3.5% of 310,000 active;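 note: Gal4-VP16 expression switched on by copper sulfate through the metallothionein promoter; potency is the fitted concentration of half-maximal effect; nearly all actives have a fitted effect of over 50% in size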
RORg inh: blocks mouse ROR gamma transcriptional activity; P51450; Drosophila S2 Gal4-RORgamma UAS-luciferase reporter, 20 h; Potency, µM (top dose mostly 53.6 µM), for inactives: at the highest dose activity change, negative = inhibition, most hits filed as inhibitors; 5.4% of 310,000 active; AID 2551; note: potency is the fitted concentration of half-maximal effect; nearly all actives have a fitted effect of over 60% in size
Target sequence (P51450 whole entry, looked up, the tested form may be a part): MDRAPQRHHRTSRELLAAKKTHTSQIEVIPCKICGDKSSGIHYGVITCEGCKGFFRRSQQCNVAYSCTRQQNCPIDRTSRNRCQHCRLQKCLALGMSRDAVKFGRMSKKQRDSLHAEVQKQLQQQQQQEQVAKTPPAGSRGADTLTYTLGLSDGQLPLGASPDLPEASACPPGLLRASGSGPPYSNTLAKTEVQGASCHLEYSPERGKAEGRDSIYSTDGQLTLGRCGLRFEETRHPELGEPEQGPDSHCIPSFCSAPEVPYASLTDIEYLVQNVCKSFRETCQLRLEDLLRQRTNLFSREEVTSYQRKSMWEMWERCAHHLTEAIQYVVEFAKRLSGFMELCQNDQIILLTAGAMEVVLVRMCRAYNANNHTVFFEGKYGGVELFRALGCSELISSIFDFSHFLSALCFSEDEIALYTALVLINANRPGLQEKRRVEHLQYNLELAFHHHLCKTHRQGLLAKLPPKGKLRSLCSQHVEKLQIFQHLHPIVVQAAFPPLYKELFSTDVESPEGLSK
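Read-out: Photinus luciferase luminescence; inhibitors lower reporter signal. Insect Schneider cells with Gal4-ROR gamma fusion under metallothionein promoter, UAS reporter; 700 uM final copper sulfate induction, 20 hr, ambient temperature.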
ELG1 repair inh: blocks ELG1-dependent DNA repair in HEK293T cells | HEK293T ELG1-luciferase reporter, luminescence, 16 h; DNA damage induced by 5-fluorouridine | Potency, µM (series often up to 46.1 µM), without a hit: at the highest dose activity change, negative = inhibition, most hits filed as inhibitors | 2.3% of 330,000 active | AID 504467; note: potency is the fitted concentration of half-maximal effect; nearly all actives have a fitted effect of over 55% in size
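5-Fluorouridine DNA damage + compound/DMSO, 2,000 cells/well, 16 h, 37 °C/5% CO2. ONE-Glo, 30 min RT, luminescence. Readout = decrease in reporter signal.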
B2AR arrestin: beta2AR (human) beta-arrestin recruitment activity | P07550 | AID 492947 | 0.02% of 330,000 active | Potency, µM (doses to about 46.1 µM), for inactives: at the top dose activation, usual class: activators | beta-arrestin recruitment to beta2AR, cell-based reporter;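 note: potency is the fitted concentration of half-maximal effect; 0% = DMSO controls and full agonism = EC100 isoproterenol or metaproterenol; nearly all actives have a fitted effect of over 65% in size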
* hit, by the source's call; ? = inconclusive; / = not tested or not shown; ! = not active in a repeat; [ ] = dose if it differs, or a comment. Unless noted, calls come from the whole dose curve; as a rule, active = well fitted curve in the direction sought with a large enough effect; inconclusive = small, poorly fitted or top-dose-only effect, or another doubt; inactive = no such curve, though single readings can be large; an effect the other way counts as inactive or inconclusive. Unless noted, % is set by controls: 0 for no effect and ±100 for the full control effect.

SMILES | TSHR antagonist | Gal4-VP16 FLuc | RORg inh | ELG1 repair inh | B2AR arrestin
C=CC(C)=O | / | 1% | 2% | / | /
CN1C2CC(=O)CC1C(O)C2 (configuration not stated) | / | -5% | -5% | / | /
CC(C)CCOC(=O)c1c(N)n(CC2CCCO2)c2nc3ccccc3nc12 (configuration not stated) | / | -3% | -2% | ? | 0%
CC(Cl)CCl (configuration not stated) | / | 1% | -1% | / | /
CN1CCC2(CC1)N=C(c1ccc(F)cc1)C(=S)N2 | 27 | 1% | 13µM* | 17% | 0%
O=C1CCCC2[C@@H]3CCCN4CCC[C@@H](CN12)C34 (some centres not stated) | / | -15% | -14% | / | /
C=C(Cl)Cl | / | 1% | 15% | / | /
CCOP(=O)(OCC)c1nc(-c2cccc3ccccc23)oc1N1CCCCC1 | -2 | -23% | -22% | 23µM* | 4%
O=S(=O)(c1ccccc1C(F)(F)F)N1CCN(c2ncnc3sccc23)CC1 | -10 | / | / | 16µM* | 0%
C=C(C)Cn1c(-c2cccc([N+](=O)[O-])c2)n[nH]c1=S | -7 | -7%[10 µM] | 7.1µM* | 2% | 0%
Brc1ccccc1Cn1c(-c2cncs2)nc2ccccc21 | -16 | -8% | 6.3µM* | 13% | 0%
CCCCCn1c(=O)c(C(=O)Nc2nc3ccccc3[nH]2)c(O)c2ccccc21 | -5 | 5% | -4% | ? | 0%
Cc1ccccc1C1=NCC(=O)N(CC(=O)NCc2ccco2)c2sc3c(c21)CCCC3 | 2 | 13µM* | ? | ? | 6%
Cc1cccc(N2CCN(C(=O)c3ccc(CNc4c(N5CCC(C)CC5)c(=O)c4=O)cc3)CC2)c1C | 0 | -9% | -13% | ? | 0%
O=C(N/N=C/c1c(O)n(CCc2ccc(F)cc2)c(=O)[nH]c1=O)c1ccccc1 | -2 | -12% | -3% | 17% | 3%
CC1(C)CN=C(Nc2nc3ccccc3s2)S1 | -6 | ? | 8.9µM* | ? | 0%
On1ccccc1=S | -4 | / | / | ? | ?
COc1ccc(CC(=O)NC(=S)NNC(=O)COc2c(C)cccc2C)cc1 | -4 | -22% | 13µM* | -15% | 0%
C[S@@](=O)CCCCN=C=S | / | -11% | 3.2µM* | / | /
COc1ccc(C(=O)OC2CCN(C)CC2)cc1 | 22 | -23% | 13µM* | 23% | 0%
CCOC(=O)C(O)(c1ccc(NC(=S)NC(=O)c2ccc(Cl)cc2Cl)cc1)C(F)(F)F (configuration not stated) | -31 | 10µM* | 6.3µM* | 1% | 0%
O=C(Cc1ccc([N+](=O)[O-])cc1)N1CCN(Cc2ccc3c(c2)OCO3)CC1 | -1 | -1% | 1% | ? | 0%
C[C@@H]1O[C@@H](O[C@@H]2C=C3CCC4C(CC[C@]5(C)[C@@H](c6ccc(=O)oc6)CC[C@]45O)[C@@]3(C)CC2)[C@H](O)[C@H](O)[C@H]1O (some centres not stated) | -74* | / | / | ? | 0%
CCc1ccc(N2C(=O)NC(=O)/C(=C/c3cccn3CCOc3ccc(C(C)CC)cc3)C2=O)cc1 (configuration not stated) | 0 | ? | 0.79µM* | ? | 0%
OC[C@@H](O)[C@H]1O[C@@H]2OC(C(Cl)(Cl)Cl)O[C@H]2[C@H]1O (some centres not stated) | / | 1% | 2% | / | /
SMILES | TSHR antagonist | Gal4-VP16 FLuc | RORg inh | ELG1 repair inh | B2AR arrestin
Cc1ccc(N/N=C/c2c(O)n(-c3ccccc3)c(=O)[nH]c2=O)cc1 | -1 | 0% | 12% | 4.1µM* | 0%
COC(=O)C1=C(c2ccc(-c3ccccc3)c(F)c2)C[C@@H]2CC[C@H]1N2C(=O)NCCNC(C)=O | -11 | / | / | -14% | 0%
COC(=O)C1=C(c2ccc3ccccc3c2)C[C@@H]2CC[C@H]1N2C(=O)NCCCOC(C)C | -15 | / | / | -2% | 0%
CCC(C)NC(=O)CCC(=O)OC1O[C@H]2OC3(C)CC[C@H]4[C@H](C)CCC(C1C)C24OO3 (some centres not stated) | -18 | 3% | 0% | ? | -1%
CCCC[C@H]1C(=O)O[C@H](C)[C@H](NC(=O)c2cccc(NC=O)c2OC)C(=O)O[C@@H](C)[C@@H]1OC(=O)CC(C)C | / | 1.8µM* | 1.8µM* | / | /
COc1cc(C(=O)Nc2ccc(Br)cc2C(=O)c2ccccc2Cl)cc(OC)c1OC | 1 | -9% | -34% | -18% | -1%
Nc1c(C(=O)OC2CCCCC2)c2nc3ccccc3nc2n1CC1CCCO1 (configuration not stated) | -12 | -26% | 11µM* | ? | 0%
CCCNC(=O)c1c(N)n(CC2CCCO2)c2nc3ccccc3nc12 (configuration not stated) | -2 | 6.3µM* | ? | ? | -1%
CC/C(=N\NC(=O)c1ccccc1)c1c(O)n(C2CCCCC2)c(=O)[nH]c1=O | 5 | ? | 14µM* | ? | 0%
Cn1cccc1C(=O)OCC(=O)NCc1cccs1 | -5 | / | / | ? | 0%
CC[C@H](Oc1ccc(Cl)cc1)C(=O)OC1C[C@H]2CC[C@@H](C1)N2C (some centres not stated) | / | 14% | -10% | / | /
COC(=O)C(Cc1ccc(N(CCCl)CCCl)cc1)N=Cc1ccccc1O (configuration not stated) | 28 | ? | 7.9µM* | 18µM* | 0%
[O-][Br+2]([O-])O | / | -13% | -4% | / | /
Cc1ccc(NC(=O)CN2C(=O)CN=C(c3ccccc3)c3cc(Cl)ccc32)cc1 | -1 | -5% | -14% | 7.3µM* | 0%
Cc1ccccc1C(=O)NNC(=S)NC(=O)COc1ccccc1 | -1 | ? | 13µM* | 1% | 0%
COC(=O)C(O)(c1ccc(NC(=S)NC(=O)c2ccc(Cl)cc2Cl)cc1)C(F)(F)F (configuration not stated) | -5 | ? | 5µM* | -12% | 0%
Cc1ccccc1CN1CCN(Cc2ccccc2)CC1 | 4 | 1% | 9% | 1% | 0%

Compound activity as filed in PubChem.
